Test results from PubChem BioAssay (Tox21).
Inconclusive results are not listed. Entries that show only a call come without a potency. The source made the active and inactive calls. Unless noted, calls follow the shape of the dose curve; as a rule, active = well fitted curve in the direction sought with a large enough effect in the repeat runs; inconclusive = weak or mixed curves; inactive = no such curve, though single readings can be large; an effect the other way counts as inactive or inconclusive.

Experiments:
[1] = qHTS assay for small molecules that induce genotoxicity in human embryonic kidney cells expressing luciferase-tagged ATAD5 (AID 651632); also: nearly all actives have a fitted effect of over 15% in size
Procedure, shortened: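 A rise in luciferase signal from ATAD5-tagged HEK293T cells marks genetic stress. Cells were exposed to compounds for 16 hr at 37C, 5% CO2, then luciferase was quantified after a 30 min room-temperature incubation with Amplite.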

[2] = qHTS assay for small molecule agonists of the p53 signaling pathway - cell viability (AID 651633; calls by dose curve; also: nearly all actives have a fitted effect of over 30% in size; also: potency is read from the fitted curve at half-maximal effect)
Procedure, shortened: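 p53RE-bla cells, seeded at 4,000 per well and rested 5 h at 37 C/5% CO2, received compounds in DMSO for 16 h at 37 C. CellTiter-Glo was then added, and luminescence was read after 30 min at room temperature to gauge cytotoxicity.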

[3] = qHTS assay for small molecule disruptors of the mitochondrial membrane potential - cell viability (AID 720634; calls by dose curve;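 also: human HepG2 liver cancer cells; series mostly up to about 83 µM; nearly all actives have a fitted effect of over 20% in size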)
Procedure, shortened: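 Cytotoxicity was quantified from ATP content by CellTiter-Glo luminescence in the same wells as the MMP dye read-out. HepG2 (2,000 cells/well) were plated overnight and exposed to compounds for 1 hr at 37 C.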

[4] = qHTS assay for small molecule disruptors of the mitochondrial membrane potential (AID 720635); also: potency is read from the fitted curve at half-maximal effect
Procedure, shortened: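 HepG2 cells (2,000/well) attached overnight at 37C, then took compound for 1 hr at 37C, 5% CO2. Mito-MPS dye was added for 30 min; fluorescence was read at 490/535 nm (monomers) and 540/590 nm (aggregates).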

[5] = qHTS assay to test for compound auto fluorescence at 590 nm (red) in HepG2 cells (AID 720674)
Procedure, shortened: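 Rose Bengal sodium served as the red fluorophore standard. HepG2 monolayers (overnight attachment, MEM with 10% FBS) were exposed to test compounds for 1 hr at 37 C and read at Ex 540/Em 590 nm.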

[6] = qHTS assay to test for compound auto fluorescence at 535 nm (green) in HepG2 cells (AID 720675)
[7] = qHTS assay to test for compound auto fluorescence at 460 nm (blue) in HEK293 cells (AID 720678)
Procedure, shortened: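 HEK293, 2,000 cells/well, 10% dialyzed FBS; attach 4-5 hr 37C; pin compound or DMSO; o/n 37C/5% CO2; fluorescence 405/460 nm; triamterene-equivalent units.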

[8] = qHTS assay to test for compound auto fluorescence at 590 nm (red) in HEK293 cells (AID 720679)
Procedure, shortened: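 Intensity at 540nm excitation and 590nm emission is reported as Rose Bengal sodium-equivalent autofluorescence. Measurements followed overnight exposure (37C, 5% CO2) of HEK293 cells, 2,000 per well, to 23 nL compound.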

[9] = qHTS assay for small molecules that induce genotoxicity in human embryonic kidney cells expressing luciferase-tagged ATAD5 - cell viability (AID 651634; calls by dose curve; also: nearly all actives have a fitted effect of over 25% in size; also: potency is read from the fitted curve at half-maximal effect)
Procedure, shortened: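 Cytotoxicity counter-readout: after 15.5 hr compound treatment at 37C, live-cell protease activity in ATAD5-luciferase HEK293T cells measured by CellTiter-Fluor fluorescence, 30 min development at 37C.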

Row | SMILES | Potency [1] | Potency [2] | Potency [3] | Potency [4] | Potency [5] | Potency [6] | Potency [7] | Potency [8] | Potency [9]
1 | CC1(C)N=C(N)N=C(N)N1c1ccc(Cl)cc1 | inactive | 5.96 µM (active) | inactive | inactive | inactive | inactive | inactive | inactive | –
2 | CCOc1cc(-c2nccc3cc(OC)c(OC)cc23)cc(OCC)c1OCC | inactive | inactive | – | – | inactive | inactive | inactive | inactive | 26.6 µM (active)
3 | C[C@]12CCC(=O)C[C@@H]1CC[C@@H]1[C@@H]2CC[C@]2(C)C=CC[C@@H]12 | inactive | inactive | – | – | inactive | inactive | inactive | inactive | inactive
4 | CC(C)(C)C1(O)CCN2CC3c4ccccc4CCc4cccc(c43)C2C1 (stereo not drawn) | inactive | 13.3 µM (active) | inactive | – | inactive | inactive | inactive | inactive | –
5 | CCN(CC)CCOc1ccc(-c2nc3cc(Cl)ccc3s2)cc1 | inactive | – | inactive | – | inactive | inactive | inactive | inactive | inactive
6 | CC(C)[C@@H](C)/C=C/[C@@H](C)[C@H]1CC[C@H]2/C(=C/C=C3\C[C@@H](O)CC[C@@H]3C)CCC[C@]12C | inactive | – | inactive | – | inactive | inactive | inactive | inactive | –
7 | Clc1ccc(COC(Cn2ccnc2)c2ccc(Cl)cc2Cl)c(Cl)c1 (stereo not drawn) | inactive | – | inactive | – | inactive | inactive | inactive | inactive | –
8 | CN1CCN2c3ncccc3Cc3ccccc3C2C1 (stereo not drawn) | – | inactive | inactive | inactive | inactive | inactive | inactive | inactive | inactive
9 | Cn1c(=O)c2c(ncn2CCOC(=O)C(C)(C)Oc2ccc(Cl)cc2)n(C)c1=O | – | inactive | inactive | inactive | inactive | inactive | inactive | – | inactive
10 | [O]=[Bi][O][Bi]=[O] | – | inactive | inactive | inactive | inactive | inactive | inactive | inactive | inactive
11 | C=CC1=C(C)C2=CC3=NC(=C(CC(=O)[O-])C4=NC(=C(C)C4=C([O-])[O-])C=c4[n-]c(c(C)c4CC)=CC1=N2)C(CCC(=O)[O-])C3C.[Cu+2].[Na+].[Na+].[Na+] (stereo not drawn) | inactive | – | – | – | inactive | inactive | inactive | inactive | 23.7 µM (active)
12 | CC(C)(C)NC(=O)[C@H]1CC[C@H]2[C@@H]3CC=C4C=C(C(=O)O)CC[C@]4(C)[C@H]3CC[C@]12C | inactive | – | inactive | – | inactive | inactive | inactive | inactive | inactive
13 | CCCCC[C@H](O)/C=C/[C@H]1[C@H](O)CC(=O)[C@@H]1CCCCCCC(=O)O | inactive | – | inactive | – | inactive | inactive | inactive | inactive | inactive
14 | COc1ccc(C2NC(=S)N3C(c4ccc(OC)c(OC)c4)NC(=S)N23)cc1OC (stereo not drawn) | inactive | – | inactive | inactive | inactive | inactive | inactive | inactive | –
15 | C[C@H]1C[C@@H]2[C@H]([C@@H](O)C[C@@]3(C)[C@H]2CC[C@]3(O)C(=O)COC(=O)CCC(=O)O)[C@@]2(C)C=CC(=O)C=C12 | inactive | – | inactive | – | inactive | inactive | inactive | inactive | inactive
16 | CC(=O)[C@@]1(O)CC[C@H]2[C@@H]3C=C(Cl)C4=CC(=O)CC[C@]4(C)[C@H]3CC[C@@]21C | inactive | – | inactive | – | inactive | inactive | inactive | inactive | inactive
17 | CN1CCN(CCCN2c3ccccc3Sc3ccccc32)CC1 | inactive | – | inactive | – | inactive | inactive | inactive | inactive | inactive
18 | CC[C@@]1(O)C[C@H](O[C@H]2C[C@H](N(C)C)[C@H](O[C@H]3C[C@H](O)[C@H](O[C@H]4CCC(=O)[C@H](C)O4)[C@H](C)O3)[C@H](C)O2)c2c(cc3c(c2O)C(=O)c2c(O)cccc2C3=O)[C@H]1C(=O)OC | – | inactive | inactive | 1.68 µM (active) | inactive | inactive | inactive | inactive | 15 µM (active)
19 | CC(CN1c2ccccc2Sc2cccnc21)N(C)C (stereo not drawn) | inactive | – | inactive | – | inactive | inactive | inactive | inactive | inactive
20 | CC(C)(C)c1ccc(CN2CCN(C(c3ccccc3)c3ccc(Cl)cc3)CC2)cc1 (stereo not drawn) | inactive | – | inactive | – | inactive | inactive | inactive | inactive | –
21 | CN1CCN(C2=Nc3ccccc3Cc3ccccc32)CC1 | inactive | – | inactive | – | inactive | inactive | inactive | inactive | inactive
22 | COCC(=O)Nc1cc(Sc2ccccc2)ccc1N=C(NC(=O)OC)NC(=O)OC | – | inactive | inactive | inactive | inactive | inactive | inactive | inactive | 4.22 µM (active)
23 | CCCCCCCC(=O)CC[C@@H]1[C@@H](C/C=C\CCCC(=O)OC(C)C)[C@@H](O)C[C@H]1O | inactive | – | – | 26.6 µM (active) | inactive | inactive | inactive | inactive | –
24 | CCCCCC(O)/C=C/C=O (stereo not drawn) | – | inactive | inactive | inactive | inactive | inactive | inactive | – | inactive
